Among the data in PubChem BioAssay AID1236 (Emory University Molecular Libraries Screening Center, 2008) are inhibition values, retold here.

Usually inhibition stands for the change of the read-out against control, counted positive when it falls.

SMILES strings stand for the structures. Out of some 220,000 compounds screened, about 800 (0.36%) were called active. For the sample, actives were picked, then their nearest neighbours and some compounds at random. A number with no mark means an inactive call.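 The calls were made as follows: active = inhibition above about 50% (limit read from the data); inactive = the rest.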

The subject of this assay is calpain II (m-calpain), Sus scrofa. Briefly: m-calpain protease activity blockers – biochemical, fluorogenic peptide substrate, 1536-well, primary screen (AID 1236). Particulars: purified calpain II, 30 min, at 16 µM, active compounds read high.
On to `O=C1C=CC(=O)N1c1ccc(N2CCCCC2)cc1`, for which the inhibition is 2.8%.

Turning to `C=CCN(c1ccccc1C(=O)NCC(=O)OCC)S(=O)(=O)c1ccc(C)cc1`, the inhibition was -6.73%.

For `CCC(C(=O)OCC(=O)Nc1ccc(C(=O)Nc2ccc(OC)cc2)cc1)c1ccccc1` (configuration not stated), the inhibition was 38%.

For `COc1ccc(/C=N/NC(=O)c2ccc(Cl)cc2)cc1COC(C)=O`, the inhibition is 38.9%.

In the case of `COc1ccc(CN2CCCCC2C)cc1OC` (configuration not stated), the inhibition is -66%.

As to `COc1cc2sc(C)nc2cc1C`, the inhibition was 2.42%.

As for `O=C(OCc1ccc(Br)cc1)c1cccc(-c2nnc(-c3ccccc3)o2)c1`, the inhibition was -6.16%.

Consider `CCN(CC)CCNC(=O)CCCCCn1c(=O)[nH]c2cc(C(=O)OC)ccc2c1=O`, for which the inhibition was -103%.

`CSCCC(NS(=O)(=O)c1ccc2c(c1)oc(=O)n2C)C(=O)NC1CCCc2ccccc21` (configuration not stated): the inhibition was 30.2%.

In the case of `CC(Sc1nnnn1C1CCCCC1)C(=O)O` (configuration not stated), the inhibition is -11.2%.

As for `CCOc1cc(/C=N/O)cc(Br)c1OC`, the inhibition was 2.94%.

As to `CCC/C=C(\CCC)C(NC(=O)Cc1ccccc1)c1ccc(C(=O)OC)cc1` (configuration not stated), the inhibition was 3.04%.

As for `Cc1cc(C)c2nc(-c3cccnc3)cc(C(=O)Nc3ccc(S(=O)(=O)Nc4onc(C)c4C)cc3)c2c1`, the inhibition was 55.4% (active).

For `CC1(C)OC(=O)C(=CSc2ccc(C(C)(C)C)cc2)C(=O)O1`, the inhibition was -10.7%.

Take `O=C(Nc1ccc(S(=O)(=O)Nc2nccs2)cc1)c1cc(-c2ccncc2)nc2ccccc12`: the inhibition was -37.6%.

`Nc1cc(C(F)(F)F)ccc1N1CCOCC1`: the inhibition was -2.56%.

With `O=C(CCS(=O)(=O)Cc1ccccc1)Nc1ccc2c(c1)OCCO2`, the inhibition was -23.4%.

As for `CCCCC(CC)CNC(=O)CCCCn1c(=O)[nH]c2ccsc2c1=O` (configuration not stated), the inhibition is 13.6%.

For the compound `O=C(COc1ccc(S(=O)(=O)N2CCCCC2)cc1)NCc1ccccn1`, the inhibition is -4.04%.

`O=C(O)CCn1cc(/C=C/C(=O)c2ccc(Cl)cc2)c(-c2cccc(Br)c2)n1`: the inhibition was 31.9%.

Take `CO/N=C/c1ccc(N2CCN(C(=O)c3cccc(Cl)c3)CC2)c([N+](=O)[O-])c1`: the inhibition is 53.5% (active).

As for `NCCCC[C@@H]1NC(=O)[C@H](CCC(=O)O)NC(=O)c2cc([N+](=O)[O-])cc(I)c2NCC[C@@H](C(N)=O)NC1=O`, the inhibition is -13.1%.

Turning to `O=C(NC(=S)Nc1cccc2c(O)cccc12)c1cccc(Br)c1`, the inhibition is -4.46%.

`Fc1c(F)c(C(F)(F)F)c(F)c(F)c1N1CCN(c2ccc3nnc(C(F)(F)F)n3n2)CC1`: the inhibition was 58.9% (active).

As for `CCN(CCCNC(=O)CCn1c(=O)[nH]c2ccsc2c1=O)c1ccccc1`, the inhibition is 64.7% (active).

Consider `O=C(CN(c1cccc(Cl)c1)S(=O)(=O)c1ccccc1)NN=C1CCCC1`, for which the inhibition is -9.25%.

Consider `COc1ccc(OCC(=O)NNC(=O)c2cccc(C)c2)cc1`, for which the inhibition is 1.17%.
